Assay results: article PMC5540273 (PLoS ONE, 2017)

Assays:
Conditions in all cases: concentration: 1 μM,replicates: in singlicate; n = 1
ZAK = system: ZAK
ZAP70 = system: ZAP70
p38-alpha = system: T1, p38-alpha
T1 construct: gene MAPK14

p38-beta = system: T2, p38-beta
T2 construct: gene MAPK11

p38-delta = system: p38-delta
p38-gamma = system: T3, p38-gamma
T3 construct: gene MAPK12
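Also: KINOMEscan kinase panel screen.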

Compound | %Inh (ZAK) | %Inh (ZAP70) | %Inh (p38-alpha) | %Inh (p38-beta) | %Inh (p38-delta) | %Inh (p38-gamma)
CN(c1ccc2c(c1)nc(NCc1ccc(F)cc1)n2C)c1ccnc(Nc2ccc(CS(C)(=O)=O)cc2)n1.Cl [GW813244] | 41% | 13% | 13% | 6% | 0% | 44%
Cc1ccn2nc(-c3ccc(F)cc3)c(-c3ccncc3)c2c1.Cl [GW457859] | 0% | 0% | 99.7% | 18% | 52% | 30%
CCN1CCN(CCCC(=O)Nc2n[nH]c3nc(-c4ccc(O)cc4)c(Br)cc23)CC1 [SB-731579] | 0% | 0% | 2% | 0% | 30% | 0%
COc1ccc(Nc2nccc(N3CCC(NC(=O)c4cccc(C#N)c4)C3)n2)cc1 (stereo not drawn) [GSK1379730] | 26% | 0% | 5% | 0% | 38% | 0%
O=C(Nc1cccc(C(F)(F)F)c1)c1cccc(Oc2ccc3nccn3n2)c1 | 35% | 15% | 0% | 0% | 0% | 27%
C[C@@H]1CNc2c(sc3ccc4nc(-c5ccc(O)cc5)ccc4c23)C(=O)N1 | 0% | 0% | 5% | 33% | 30% | 2%
O=C(Nc1ccccc1)c1cccc(Oc2ccc3nccn3n2)c1 | 0% | 0% | 0% | 0% | 0% | 3%
Cn1ccc2ncnc(Oc3ccc(NC(=O)Nc4cccc(C(F)(F)F)c4)c(Cl)c3)c21 | 14% | 0% | 0% | 44% | 35% | 10%
CC(C(=O)NC1CCN(c2ccnc(Nc3ccc(F)cc3)n2)C1)c1ccc(Cl)cc1 (stereo not drawn) [GSK1379713] | 5% | 0% | 8% | 0% | 5% | 0%
COc1cc2ncn(-c3cc(OCC4CCCCC4)c(C(N)=O)s3)c2cc1OC [GSK204559] | 7% | 0% | 0% | 0% | 28% | 0%
CCCC(=O)Nc1n[nH]c2ncccc12 [SB-601436] | 20% | 0% | 0% | 0% | 0% | 13%
Cc1cccc(-c2nc(Nc3ccncc3)c3sccc3n2)n1 [GW869641] | 27% | 14% | 31% | 17% | 0% | 32%
COc1cc(Nc2nccc(N3CCC(NC(=O)c4cccc(C#N)c4)C3)n2)cc(OC)c1OC (stereo not drawn) [GSK1379751] | 0% | 45% | 23% | 0% | 22% | 0%
COc1cccc(OC)c1C(=O)Nc1cccc(-c2nn3ccccc3c2-c2ccnc(Nc3cccc(F)c3)n2)c1 [GSK361065] | 66% | 0% | 21% | 90% | 11% | 24%
CS(=O)(=O)Nc1ccc(-c2ccnc3[nH]ccc23)cc1 [GSK993273] | 13% | 0% | 0% | 0% | 48% | 41%
Cn1ccc2ncnc(Oc3ccc(NC(=O)Nc4cccc(C(F)(F)F)c4)c(F)c3)c21 | 18% | 1% | 12% | 20% | 0% | 62%
COc1cc2nccc(Nc3ccc(Oc4ccccc4)cc3)c2cc1OC.Cl [GI261656] | 55% | 0% | 0% | 0% | 20% | 0%
Cc1ccc(CC(=O)N2CCc3cc(-c4cn(C)c5ncnc(N)c45)ccc32)cc1 [GSK2634758] | 21% | 0% | 0% | 0% | 8% | 0%
Cc1ccc2c(-c3ccnc(Nc4ccc(C(F)(F)F)cc4)n3)cnn2n1 [GW819776] | 0% | 15% | 0% | 0% | 0% | 44%

Compound | %Inh (ZAK) | %Inh (ZAP70) | %Inh (p38-alpha) | %Inh (p38-beta) | %Inh (p38-delta) | %Inh (p38-gamma)
COC(=O)Nc1nc2cc(Oc3ccc(NC(=O)Nc4cc(C(F)(F)F)ccc4Cl)cc3)ccc2[nH]1.Cl [GW697465] | 98.4% | 0% | 83% | 45% | 48% | 0%
Cc1cccc2c(-c3ccncc3)c(-c3ccc(F)cc3)nn12.Cl [GW461487] | 0% | 5% | 98.3% | 22% | 39% | 17%
O=C(Nc1n[nH]c2cc(-c3ccco3)ccc12)C1CC1 [SB-737447] | 0% | 0% | 0% | 0% | 3% | 26%
CN(c1ccccc1CNc1nc(Nc2ccc3c(c2)CC(=O)N3)ncc1C(F)(F)F)S(C)(=O)=O | 0% | 0% | 0% | 0% | 56% | 0%
N#Cc1cccc(C(=O)NC2CCN(c3ccnc(Nc4ccc(F)cc4)n3)C2)c1 (stereo not drawn) [GSK1379708] | 0% | 0% | 35% | 0% | 38% | 0%
CN(c1cccc(CNc2nc(Nc3ccc4c(c3)CC(=O)N4)ncc2C(F)(F)F)c1)S(C)(=O)=O | 0% | 0% | 0% | 0% | 11% | 9%
CS(=O)c1ccc(-c2coc3ccc(-c4n[nH]c(=O)o4)cc23)cc1 (stereo not drawn) | 0% | 1% | 10% | 9% | 0% | 0%
Nc1nccc(-c2ccc3c(N)n[nH]c3c2)n1 [GSK1034945] | 1% | 0% | 0% | 0% | 36% | 0%
CNC(=O)c1ccccc1Nc1nc(Nc2cccc(CS(C)(=O)=O)c2)ncc1C.O=CO [GSK1520489] | 0% | 0% | 0% | 0% | 2% | 0%
FC(F)(F)c1cc(Br)cc(Nc2nccc(-c3cnn4ncccc34)n2)c1 [GW810578] | 16% | 0% | 0% | 0% | 0% | 41%
CCn1c(-c2nonc2N)nc2cncc(Br)c21 [SB-738004] | 15% | 9% | 6% | 0% | 0% | 7%
Cc1nnc(-c2ccc3occ(-c4ccc(S(C)=O)cc4)c3n2)o1 (stereo not drawn) | 0% | 0% | 0% | 0% | 0% | 0%
Cn1cc(-c2cccc3c(N)c(C(N)=O)nnc23)cn1 | 0% | 9% | 2% | 16% | 6% | 27%
C[C@@H]1CCN(C(=O)N2CCCC2)C[C@@H]1N(C)c1ncnc2[nH]ccc12 | 12% | 0% | 5% | 2% | 25% | 10%
Cn1ccc2ncnc(Oc3ccc(NC(=O)Nc4cc(C(C)(C)C)on4)c(Cl)c3)c21 | 87% | 0% | 97.2% | 78% | 36% | 56%
CCNCC(Cc1ccccc1)NC(=O)c1cc(Br)c(-c2ccnc3[nH]ccc23)s1.Cl.Cl (stereo not drawn) [GSK1383280] | 15% | 0% | 11% | 0% | 53% | 0%
COc1cc2c(Nc3ccc(NC(=O)c4ccccc4)cc3)ncnc2cc1OCCCN1CCOCC1 [GSK301329] | 8% | 0% | 0% | 0% | 11% | 0%
OCCn1cc(-c2cnc3nnn(Cc4ccc5ncccc5c4)c3n2)cn1 | 0% | 0% | 0% | 20% | 0% | 0%
